Residue numbers refer to the chain shown, from its start. The full ranking holds about 16,000 sequences; the median of “ka relative to ugcaugu” is about 0.0091, and the highest 2% start at about 0.032. The sample holds the highest values, similar sequences and a random draw of the others, so the mix is not that of the screen.
T1: RBFOX1 RRM (Homo sapiens, UniProt Q9NWB1 109-208)
T1 sequence: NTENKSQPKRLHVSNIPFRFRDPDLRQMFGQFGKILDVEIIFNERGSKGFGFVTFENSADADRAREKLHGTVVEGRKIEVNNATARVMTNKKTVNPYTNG

B1: GACUGGA (DNA:RNA)
RNA: GGGAGACCGGAAUUCAGAUUGUCCGACUGGAUUAAAUCCCGUCGUAGCCACCA
DNA 1: CAATCTGAATTCCGGTCTCCC
DNA 2: TGGTGGCTACGACGGGATT
B2: AUGUUUG (DNA:RNA)
RNA: B1 RNA with G25A, A26U, C27G, G29U, G30U, A31G
DNA 1: CAATCTGAATTCCGGTCTCCC
DNA 2: TGGTGGCTACGACGGGATT
B3: AUCAGUG (DNA:RNA)
RNA: B1 RNA with G25A, A26U, U28A, G30U, A31G
DNA 1: CAATCTGAATTCCGGTCTCCC
DNA 2: TGGTGGCTACGACGGGATT
B4: AGUUGGA (DNA:RNA)
RNA: B1 RNA with G25A, A26G, C27U
DNA 1: CAATCTGAATTCCGGTCTCCC
DNA 2: TGGTGGCTACGACGGGATT
B5: ACGCCGG (DNA:RNA)
RNA: B1 RNA with G25A, A26C, C27G, U28C, G29C, A31G
DNA 1: CAATCTGAATTCCGGTCTCCC
DNA 2: TGGTGGCTACGACGGGATT
B6: GAGGGUG (DNA:RNA)
RNA: B1 RNA with C27G, U28G, G30U, A31G
DNA 1: CAATCTGAATTCCGGTCTCCC
DNA 2: TGGTGGCTACGACGGGATT
B7: UGUUCUC (DNA:RNA)
RNA: B1 RNA with G25U, A26G, C27U, G29C, G30U, A31C
DNA 1: CAATCTGAATTCCGGTCTCCC
DNA 2: TGGTGGCTACGACGGGATT
B8: AGAUUUA (DNA:RNA)
RNA: B1 RNA with G25A, A26G, C27A, G29U, G30U
DNA 1: CAATCTGAATTCCGGTCTCCC
DNA 2: TGGTGGCTACGACGGGATT
B9: GCGCCAC (DNA:RNA)
RNA: B1 RNA with A26C, C27G, U28C, G29C, G30A, A31C
DNA 1: CAATCTGAATTCCGGTCTCCC
DNA 2: TGGTGGCTACGACGGGATT
B10: GUCGUGG (DNA:RNA)
RNA: B1 RNA with A26U, U28G, G29U, A31G
DNA 1: CAATCTGAATTCCGGTCTCCC
DNA 2: TGGTGGCTACGACGGGATT
B11: GUGGUGG (DNA:RNA)
RNA: B1 RNA with A26U, C27G, U28G, G29U, A31G
DNA 1: CAATCTGAATTCCGGTCTCCC
DNA 2: TGGTGGCTACGACGGGATT
B12: GUGGUUG (DNA:RNA)
RNA: B1 RNA with A26U, C27G, U28G, G29U, G30U, A31G
DNA 1: CAATCTGAATTCCGGTCTCCC
DNA 2: TGGTGGCTACGACGGGATT
B13: UGGAUGU (DNA:RNA)
RNA: B1 RNA with G25U, A26G, C27G, U28A, G29U, A31U
DNA 1: CAATCTGAATTCCGGTCTCCC
DNA 2: TGGTGGCTACGACGGGATT
B14: UGGGAUG (DNA:RNA)
RNA: GGGAGACCGGAAUUCAGAUUGUCCUGGGAUGUUAAAUCCCGUCGUAGCCACCA
DNA 1: CAATCTGAATTCCGGTCTCCC
DNA 2: TGGTGGCTACGACGGGATT
B15: UGCGAUC (DNA:RNA)
RNA: B14 RNA with G27C, G31C
DNA 1: CAATCTGAATTCCGGTCTCCC
DNA 2: TGGTGGCTACGACGGGATT
B16: UGGAUUU (DNA:RNA)
RNA: B14 RNA with G28A, A29U, G31U
DNA 1: CAATCTGAATTCCGGTCTCCC
DNA 2: TGGTGGCTACGACGGGATT
B17: UGGGAGA (DNA:RNA)
RNA: B14 RNA with U30G, G31A
DNA 1: CAATCTGAATTCCGGTCTCCC
DNA 2: TGGTGGCTACGACGGGATT
B18: CCCUGGA (DNA:RNA)
RNA: B1 RNA with G25C, A26C
DNA 1: CAATCTGAATTCCGGTCTCCC
DNA 2: TGGTGGCTACGACGGGATT
B19: CUGGAGA (DNA:RNA)
RNA: B14 RNA with U25C, G26U, U30G, G31A
DNA 1: CAATCTGAATTCCGGTCTCCC
DNA 2: TGGTGGCTACGACGGGATT
B20: UGCGCGA (DNA:RNA)
RNA: B1 RNA with G25U, A26G, U28G, G29C
DNA 1: CAATCTGAATTCCGGTCTCCC
DNA 2: TGGTGGCTACGACGGGATT
B21: UGCGAUG (DNA:RNA)
RNA: B14 RNA with G27C
DNA 1: CAATCTGAATTCCGGTCTCCC
DNA 2: TGGTGGCTACGACGGGATT
B22: UGGGGGA (DNA:RNA)
RNA: B14 RNA with A29G, U30G, G31A
DNA 1: CAATCTGAATTCCGGTCTCCC
DNA 2: TGGTGGCTACGACGGGATT
B23: CGGAUGU (DNA:RNA)
RNA: B14 RNA with U25C, G28A, A29U, U30G, G31U
DNA 1: CAATCTGAATTCCGGTCTCCC
DNA 2: TGGTGGCTACGACGGGATT
B24: CUGGAUG (DNA:RNA)
RNA: B14 RNA with U25C, G26U
DNA 1: CAATCTGAATTCCGGTCTCCC
DNA 2: TGGTGGCTACGACGGGATT

What follows are binders tested against T1, RBFOX1 RRM (assay: EMSA; HiTS-Eq, 1 nM pool, 10 min; buffer printed only for the single-RNA assays: 10 mM Tris pH 7.5, 150 mM NaCl, 3.4 mM EDTA, 0.001% NP-40, 30 C). Settings: tags: His6 N-terminal (pET28a); label: 5' 32P.
Outline: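 Purified RbFox RRM, wild type or mutant, was incubated for 10 min in 50 µL with 1 nM of a 5′-radiolabelled RNA pool carrying 7 randomized nucleotides, whose flanks were annealed to DNA oligonucleotides, over a series of increasing protein concentrations. Unbound RNA was resolved on 8% native PAGE, cut out, reverse-transcribed, barcoded by PCR and sequenced on an Illumina HiSeq 2500. Relative association constants were derived from changes in read counts for each RNA species versus the control reaction and normalised to the cognate motif.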

**Q.** B1 was tested. Which binding signal did it give?
**A.** 0.0138 KA relative to UGCAUGU

**Q.** Which binding signal does the source give for B2 here?
**A.** 0.0211 KA relative to UGCAUGU

**Q.** B3 was tested. Which binding signal did it give?
**A.** 0.00865 KA relative to UGCAUGU

**Q.** With B4 as the binder, how does the binding signal read?
**A.** 0.00398 KA relative to UGCAUGU

**Q.** Which binding signal does the source give for B5 here?
**A.** 0.00777 KA relative to UGCAUGU

**Q.** Which binding signal does the source give for B6 here?
**A.** 0.0242 KA relative to UGCAUGU

**Q.** For B7, which binding signal is on record?
**A.** 0.0181 KA relative to UGCAUGU

**Q.** B8 was tested. Which binding signal did it give?
**A.** 0.00707 KA relative to UGCAUGU

**Q.** How did the binding signal turn out when B9 was run?
**A.** 0.00734 KA relative to UGCAUGU

**Q.** With B10 as the binder, how does the binding signal read?
**A.** 0.0185 KA relative to UGCAUGU

**Q.** With B11 as the binder, how does the binding signal read?
**A.** 0.0237 KA relative to UGCAUGU

**Q.** For B12, which binding signal is on record?
**A.** 0.0321 KA relative to UGCAUGU

**Q.** Which binding signal does the source give for B13 here?
**A.** 0.0494 KA relative to UGCAUGU

**Q.** Which binding signal does the source give for B14 here?
**A.** 0.0414 KA relative to UGCAUGU

**Q.** With B15 as the binder, how does the binding signal read?
**A.** 0.0166 KA relative to UGCAUGU

**Q.** For B16, which binding signal is on record?
**A.** 0.0242 KA relative to UGCAUGU

**Q.** How did the binding signal turn out when B17 was run?
**A.** 0.025 KA relative to UGCAUGU

**Q.** With B18 as the binder, how does the binding signal read?
**A.** 0.013 KA relative to UGCAUGU

**Q.** For B19, which binding signal is on record?
**A.** 0.0188 KA relative to UGCAUGU

**Q.** B20 was tested. Which binding signal did it give?
**A.** 0.0211 KA relative to UGCAUGU

**Q.** How did the binding signal turn out when B21 was run?
**A.** 0.0369 KA relative to UGCAUGU

**Q.** With B22 as the binder, how does the binding signal read?
**A.** 0.0155 KA relative to UGCAUGU

**Q.** B23 was tested. Which binding signal did it give?
**A.** 0.0261 KA relative to UGCAUGU

**Q.** Which binding signal does the source give for B24 here?
**A.** 0.0353 KA relative to UGCAUGU

From publication PMC9911399, “Two distinct binding modes provide the RNA-binding protein RbFox with extraordinary sequence specificity”
